The values that follow come from PMC7862700, “An all-to-all approach to the identification of sequence-specific readers for epigenetic DNA modifications on cytosine”.

Common to all, as to assay: DAPPL (digital affinity profiling via proximity ligation, sequencing); 10 mM Tris-HCl pH 7.5, 50 mM NaCl, 1 mM DTT, 4% glycerol, room temperature, 30 min; GST-TFs on glutathione beads, 16-mer random dsDNA library, 0.1% formaldehyde crosslink after washing; high values mean tight binding
One assay addresses T1, FLI1 (Homo sapiens, UniProt Q01543 1-452).
T1 sequence: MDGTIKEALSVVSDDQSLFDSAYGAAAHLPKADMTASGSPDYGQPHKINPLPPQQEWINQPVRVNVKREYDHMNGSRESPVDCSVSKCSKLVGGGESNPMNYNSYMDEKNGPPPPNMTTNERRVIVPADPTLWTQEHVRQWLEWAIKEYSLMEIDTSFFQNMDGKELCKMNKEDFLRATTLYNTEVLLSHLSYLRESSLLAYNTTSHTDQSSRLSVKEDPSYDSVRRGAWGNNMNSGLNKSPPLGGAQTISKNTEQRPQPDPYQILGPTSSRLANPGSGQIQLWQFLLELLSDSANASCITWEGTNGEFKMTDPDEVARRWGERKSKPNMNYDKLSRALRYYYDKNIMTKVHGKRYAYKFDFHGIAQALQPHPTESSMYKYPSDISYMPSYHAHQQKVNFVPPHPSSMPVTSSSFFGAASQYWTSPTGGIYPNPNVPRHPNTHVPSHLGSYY
The settings on record: protein: recombinant; tags: N-terminal GST; dsDNA, one strand shown. In outline: (§1)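 Beads coated with glutathione captured GST-fused human transcription factors that had been expressed in yeast, and the factors were then given DNA barcodes and pooled with a tag-only sample. The pools were incubated with 200 nmole of a random double-stranded 16-mer DNA library in Tris/NaCl/DTT/glycerol buffer for 30 min at room temperature, washed, crosslinked with 0.1% formaldehyde and proximity-ligated with BsaI/T4 ligase at 37 °C for 1 h. PCR amplification and Illumina NextSeq500 sequencing came last. Binding signal is each hexamer's read frequency for a factor divided by its frequency for the tag-only sample.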

In the next assay the target is T2, ELK1 (Homo sapiens, UniProt P19419 1-428).
T2 sequence: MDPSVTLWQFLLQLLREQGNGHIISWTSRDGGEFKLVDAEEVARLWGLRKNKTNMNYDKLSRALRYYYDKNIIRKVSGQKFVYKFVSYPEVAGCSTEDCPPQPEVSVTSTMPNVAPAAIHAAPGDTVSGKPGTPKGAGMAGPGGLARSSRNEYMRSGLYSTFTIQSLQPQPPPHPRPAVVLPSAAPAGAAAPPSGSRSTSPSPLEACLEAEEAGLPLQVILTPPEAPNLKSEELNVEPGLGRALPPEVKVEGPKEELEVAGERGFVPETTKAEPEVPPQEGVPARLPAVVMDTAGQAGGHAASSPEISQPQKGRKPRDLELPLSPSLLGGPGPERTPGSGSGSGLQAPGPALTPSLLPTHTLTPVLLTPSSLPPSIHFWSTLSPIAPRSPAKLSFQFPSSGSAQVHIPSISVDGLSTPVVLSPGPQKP
The settings on record: protein: recombinant; tags: N-terminal GST; dsDNA, one strand shown. In outline: as §1

In another assay the target is T3, GABPA (Homo sapiens, UniProt Q06546 1-454).
T3 sequence: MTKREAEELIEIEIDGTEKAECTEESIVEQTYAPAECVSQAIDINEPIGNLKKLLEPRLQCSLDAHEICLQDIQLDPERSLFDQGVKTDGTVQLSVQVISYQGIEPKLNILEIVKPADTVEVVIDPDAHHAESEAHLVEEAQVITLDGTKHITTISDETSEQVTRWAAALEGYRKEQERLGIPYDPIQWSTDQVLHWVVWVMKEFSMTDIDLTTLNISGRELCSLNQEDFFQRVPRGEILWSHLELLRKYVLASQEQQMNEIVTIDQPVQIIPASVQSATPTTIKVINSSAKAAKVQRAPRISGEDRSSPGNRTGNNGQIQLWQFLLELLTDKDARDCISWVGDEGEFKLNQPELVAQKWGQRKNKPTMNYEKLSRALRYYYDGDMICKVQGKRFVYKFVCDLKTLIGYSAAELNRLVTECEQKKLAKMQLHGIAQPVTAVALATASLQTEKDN
To be noted: protein: recombinant; tags: N-terminal GST; dsDNA, one strand shown. In outline: as §1

In another assay the target is T4, ERG (Homo sapiens, UniProt P11308 1-479).
T4 sequence: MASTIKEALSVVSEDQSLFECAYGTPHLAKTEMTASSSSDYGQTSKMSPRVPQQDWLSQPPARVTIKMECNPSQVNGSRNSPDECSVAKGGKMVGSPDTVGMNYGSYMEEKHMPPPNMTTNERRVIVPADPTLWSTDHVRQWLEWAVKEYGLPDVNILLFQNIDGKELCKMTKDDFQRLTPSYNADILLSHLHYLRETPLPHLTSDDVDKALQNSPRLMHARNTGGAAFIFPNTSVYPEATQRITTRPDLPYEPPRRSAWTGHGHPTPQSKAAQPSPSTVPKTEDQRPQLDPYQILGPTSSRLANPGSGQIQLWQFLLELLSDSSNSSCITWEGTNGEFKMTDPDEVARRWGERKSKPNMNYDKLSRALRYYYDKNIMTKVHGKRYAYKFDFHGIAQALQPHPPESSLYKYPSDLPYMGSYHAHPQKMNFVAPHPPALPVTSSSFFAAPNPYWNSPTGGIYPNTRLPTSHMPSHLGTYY
To be noted: protein: recombinant; tags: N-terminal GST; dsDNA, one strand shown. In outline: as §1

The target in the next assay is ELF1 (Homo sapiens, UniProt P32519 1-619). The settings on record: protein: recombinant; tags: N-terminal GST; dsDNA, one strand shown. In outline: as §1
ELF1, sequence (P32519 whole entry): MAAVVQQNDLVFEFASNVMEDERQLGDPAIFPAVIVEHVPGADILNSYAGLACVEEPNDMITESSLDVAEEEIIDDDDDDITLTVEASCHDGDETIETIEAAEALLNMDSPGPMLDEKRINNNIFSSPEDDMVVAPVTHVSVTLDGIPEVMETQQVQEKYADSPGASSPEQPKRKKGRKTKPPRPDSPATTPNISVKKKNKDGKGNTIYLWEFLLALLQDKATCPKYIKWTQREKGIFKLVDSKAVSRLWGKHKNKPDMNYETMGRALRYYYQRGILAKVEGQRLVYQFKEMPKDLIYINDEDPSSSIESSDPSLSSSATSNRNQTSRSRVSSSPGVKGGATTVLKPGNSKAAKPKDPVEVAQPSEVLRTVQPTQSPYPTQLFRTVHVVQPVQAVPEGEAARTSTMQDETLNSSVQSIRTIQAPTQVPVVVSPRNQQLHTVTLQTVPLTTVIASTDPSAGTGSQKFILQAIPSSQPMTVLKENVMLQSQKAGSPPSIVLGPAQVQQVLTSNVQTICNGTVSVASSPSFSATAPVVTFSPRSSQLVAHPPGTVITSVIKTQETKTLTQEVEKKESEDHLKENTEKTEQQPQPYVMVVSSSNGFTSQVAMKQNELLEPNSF
The target in a further assay is T5, EHF (Homo sapiens, UniProt Q9NZC4 1-300).
T5 sequence: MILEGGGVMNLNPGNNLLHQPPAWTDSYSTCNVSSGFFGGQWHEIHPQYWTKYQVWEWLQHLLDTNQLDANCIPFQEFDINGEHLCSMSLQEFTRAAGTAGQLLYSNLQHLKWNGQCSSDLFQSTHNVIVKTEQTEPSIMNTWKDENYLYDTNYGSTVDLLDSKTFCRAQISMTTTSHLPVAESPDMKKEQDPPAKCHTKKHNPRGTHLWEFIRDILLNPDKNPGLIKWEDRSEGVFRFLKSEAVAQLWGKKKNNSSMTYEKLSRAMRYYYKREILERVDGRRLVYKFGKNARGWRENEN
The settings on record: protein: recombinant; tags: N-terminal GST; dsDNA, one strand shown. The method, boiled down: as §1

A further assay deals with SPI1 (Homo sapiens, UniProt P17947 1-270). The settings on record: protein: recombinant; tags: N-terminal GST; dsDNA, one strand shown. The method, boiled down: as §1
The target of another assay is SPIB (Homo sapiens, UniProt Q01892 1-262). To be noted: protein: recombinant; tags: N-terminal GST; dsDNA, one strand shown. In outline:
as §1

The next assay addresses T6, FEV (Homo sapiens, UniProt Q99581 1-238).
T6 sequence: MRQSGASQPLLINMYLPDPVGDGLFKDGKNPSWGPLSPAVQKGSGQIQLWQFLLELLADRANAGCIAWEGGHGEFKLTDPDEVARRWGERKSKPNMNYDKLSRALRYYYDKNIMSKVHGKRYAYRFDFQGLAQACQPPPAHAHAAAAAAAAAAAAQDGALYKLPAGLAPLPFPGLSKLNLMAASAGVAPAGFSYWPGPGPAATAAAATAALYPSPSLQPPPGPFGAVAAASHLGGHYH
To be noted: protein: recombinant; tags: N-terminal GST; dsDNA, one strand shown. The method, boiled down:
as §1

A further assay concerns the target ETV5 (Homo sapiens, UniProt P41161 1-510). To be noted: protein: recombinant; tags: N-terminal GST; dsDNA, one strand shown. The method, boiled down:
as §1

The next assay has as its target HSF1 (Homo sapiens, UniProt Q00613 1-529). The settings on record: protein: recombinant; tags: N-terminal GST; chain copies: 3; dsDNA, one strand shown. The method, boiled down: as §1
In a further assay the target is T7, SPIC (Homo sapiens, UniProt Q8N5J4 1-248).
T7 sequence: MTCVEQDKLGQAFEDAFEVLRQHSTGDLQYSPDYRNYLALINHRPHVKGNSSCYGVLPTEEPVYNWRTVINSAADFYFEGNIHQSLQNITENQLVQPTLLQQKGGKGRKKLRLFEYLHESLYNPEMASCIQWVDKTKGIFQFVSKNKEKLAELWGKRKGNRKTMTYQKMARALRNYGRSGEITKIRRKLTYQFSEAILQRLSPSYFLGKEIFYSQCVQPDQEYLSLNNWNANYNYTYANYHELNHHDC
To be noted: protein: recombinant; tags: N-terminal GST; dsDNA, one strand shown. In outline:
as §1

Another assay concerns the target ELF4 (Homo sapiens, UniProt Q99607 1-663). The settings on record: protein: recombinant; tags: N-terminal GST; dsDNA, one strand shown. The method, boiled down: as §1
For the next assay, the target named is T8, ELK4 (Homo sapiens, UniProt P28324-2 1-405).
T8 sequence: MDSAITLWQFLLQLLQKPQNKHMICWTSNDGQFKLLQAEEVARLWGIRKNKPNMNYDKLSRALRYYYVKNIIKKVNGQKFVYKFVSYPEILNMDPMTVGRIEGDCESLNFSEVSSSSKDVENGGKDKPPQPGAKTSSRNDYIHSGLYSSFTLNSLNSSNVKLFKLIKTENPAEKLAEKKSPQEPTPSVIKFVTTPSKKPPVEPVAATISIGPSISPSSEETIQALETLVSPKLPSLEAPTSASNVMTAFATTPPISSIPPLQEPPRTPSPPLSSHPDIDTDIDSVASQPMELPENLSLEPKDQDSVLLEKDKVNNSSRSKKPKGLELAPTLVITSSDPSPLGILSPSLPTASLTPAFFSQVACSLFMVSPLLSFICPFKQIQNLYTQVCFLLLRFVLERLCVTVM
The settings on record: protein: recombinant; tags: N-terminal GST; dsDNA, one strand shown. In outline: as §1

In the next assay the target is T9, ELF3 (Homo sapiens, UniProt P78545 1-371).
T9 sequence: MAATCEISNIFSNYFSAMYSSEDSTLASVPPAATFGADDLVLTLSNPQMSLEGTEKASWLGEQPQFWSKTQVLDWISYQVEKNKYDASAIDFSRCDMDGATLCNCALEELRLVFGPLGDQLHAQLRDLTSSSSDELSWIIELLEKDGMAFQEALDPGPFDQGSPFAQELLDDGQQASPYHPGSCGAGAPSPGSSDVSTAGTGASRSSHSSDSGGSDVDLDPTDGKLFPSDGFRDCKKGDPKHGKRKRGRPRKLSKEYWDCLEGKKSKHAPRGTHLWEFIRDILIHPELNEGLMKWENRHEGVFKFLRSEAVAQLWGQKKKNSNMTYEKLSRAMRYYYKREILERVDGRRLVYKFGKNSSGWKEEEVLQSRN
The settings on record: protein: recombinant; tags: N-terminal GST; dsDNA, one strand shown. In outline:
as §1

The target of the next assay is ETV1 (Homo sapiens, UniProt P50549 1-477). To be noted: protein: recombinant; tags: N-terminal GST; dsDNA, one strand shown. In outline: as §1
ETV1, sequence (P50549 whole entry): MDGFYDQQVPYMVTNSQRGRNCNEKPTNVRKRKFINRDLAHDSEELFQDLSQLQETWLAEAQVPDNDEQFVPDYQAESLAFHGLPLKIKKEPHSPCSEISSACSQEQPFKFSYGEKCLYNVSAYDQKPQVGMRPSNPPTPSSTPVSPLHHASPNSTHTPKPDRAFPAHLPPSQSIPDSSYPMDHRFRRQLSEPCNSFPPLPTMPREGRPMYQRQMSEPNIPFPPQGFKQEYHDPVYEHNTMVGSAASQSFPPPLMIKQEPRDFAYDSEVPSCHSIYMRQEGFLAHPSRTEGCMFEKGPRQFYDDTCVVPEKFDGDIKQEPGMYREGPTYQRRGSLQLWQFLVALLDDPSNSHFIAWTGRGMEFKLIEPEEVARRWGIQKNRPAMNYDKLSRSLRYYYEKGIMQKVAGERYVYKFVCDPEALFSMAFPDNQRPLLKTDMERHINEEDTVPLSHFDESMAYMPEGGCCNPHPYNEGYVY

HSF1, sequence (Q00613 whole entry): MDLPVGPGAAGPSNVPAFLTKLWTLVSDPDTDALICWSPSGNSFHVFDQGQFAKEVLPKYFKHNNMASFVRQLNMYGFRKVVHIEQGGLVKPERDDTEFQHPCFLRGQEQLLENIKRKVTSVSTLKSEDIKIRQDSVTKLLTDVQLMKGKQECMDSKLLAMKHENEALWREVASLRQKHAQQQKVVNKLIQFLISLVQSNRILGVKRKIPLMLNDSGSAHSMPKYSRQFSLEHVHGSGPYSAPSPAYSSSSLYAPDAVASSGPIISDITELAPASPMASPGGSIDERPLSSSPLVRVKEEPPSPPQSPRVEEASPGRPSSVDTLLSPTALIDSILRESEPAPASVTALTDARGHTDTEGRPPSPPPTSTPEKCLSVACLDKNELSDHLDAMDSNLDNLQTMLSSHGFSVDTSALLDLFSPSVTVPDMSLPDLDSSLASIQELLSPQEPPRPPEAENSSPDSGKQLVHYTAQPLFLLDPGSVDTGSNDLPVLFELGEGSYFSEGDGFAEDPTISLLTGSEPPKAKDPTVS
SPIB, sequence (Q01892 whole entry): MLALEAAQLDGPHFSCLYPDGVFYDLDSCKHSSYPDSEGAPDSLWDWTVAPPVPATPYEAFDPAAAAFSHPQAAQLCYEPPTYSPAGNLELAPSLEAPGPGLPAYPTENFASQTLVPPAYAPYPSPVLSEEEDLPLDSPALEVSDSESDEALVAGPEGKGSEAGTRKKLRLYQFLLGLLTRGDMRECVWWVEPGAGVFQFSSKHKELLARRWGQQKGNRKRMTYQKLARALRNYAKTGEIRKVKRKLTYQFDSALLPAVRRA
ELF4, sequence (Q99607 whole entry): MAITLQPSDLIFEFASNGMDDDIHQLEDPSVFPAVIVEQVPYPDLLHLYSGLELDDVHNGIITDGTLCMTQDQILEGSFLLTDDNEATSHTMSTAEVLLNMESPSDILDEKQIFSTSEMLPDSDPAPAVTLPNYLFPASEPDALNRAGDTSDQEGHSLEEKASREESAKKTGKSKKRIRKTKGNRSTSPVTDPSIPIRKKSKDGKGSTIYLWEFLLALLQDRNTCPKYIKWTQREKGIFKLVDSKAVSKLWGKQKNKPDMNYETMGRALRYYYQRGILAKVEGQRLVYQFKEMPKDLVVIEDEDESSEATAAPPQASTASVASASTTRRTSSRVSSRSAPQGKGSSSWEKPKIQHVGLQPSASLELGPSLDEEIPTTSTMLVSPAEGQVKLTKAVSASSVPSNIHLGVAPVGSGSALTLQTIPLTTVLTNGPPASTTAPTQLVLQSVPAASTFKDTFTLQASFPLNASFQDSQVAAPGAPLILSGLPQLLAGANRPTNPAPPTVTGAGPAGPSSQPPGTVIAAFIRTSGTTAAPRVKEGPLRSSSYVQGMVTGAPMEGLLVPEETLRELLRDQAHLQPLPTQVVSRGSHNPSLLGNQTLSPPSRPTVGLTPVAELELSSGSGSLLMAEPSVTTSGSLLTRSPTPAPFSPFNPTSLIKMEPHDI
ETV5, sequence (P41161 whole entry): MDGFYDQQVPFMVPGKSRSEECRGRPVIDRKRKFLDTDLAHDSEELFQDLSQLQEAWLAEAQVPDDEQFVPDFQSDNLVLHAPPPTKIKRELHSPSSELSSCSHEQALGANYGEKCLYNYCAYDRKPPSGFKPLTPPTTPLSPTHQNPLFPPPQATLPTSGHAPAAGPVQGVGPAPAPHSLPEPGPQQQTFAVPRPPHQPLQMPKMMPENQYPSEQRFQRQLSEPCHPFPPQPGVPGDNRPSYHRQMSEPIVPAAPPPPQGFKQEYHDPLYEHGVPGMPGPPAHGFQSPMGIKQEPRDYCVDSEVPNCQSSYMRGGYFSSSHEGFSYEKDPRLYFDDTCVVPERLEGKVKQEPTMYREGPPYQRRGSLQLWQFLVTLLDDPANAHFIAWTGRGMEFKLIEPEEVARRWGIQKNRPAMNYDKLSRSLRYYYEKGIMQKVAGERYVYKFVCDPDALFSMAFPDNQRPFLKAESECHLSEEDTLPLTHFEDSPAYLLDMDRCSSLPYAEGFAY

For TGCGCA, the binding signal in the assay with FLI1 was 1.17 fold enrichment (6-mer frequency, TF over GST control); with ELK1, 1.07 fold enrichment (6-mer frequency, TF over GST control); in the assay with GABPA, 1.07 fold enrichment (6-mer frequency, TF over GST control); with ERG it was 1.07 fold enrichment (6-mer frequency, TF over GST control); in the assay with ELF1 it was 1.14 fold enrichment (6-mer frequency, TF over GST control); with EHF it was 1.16 fold enrichment (6-mer frequency, TF over GST control). For the same sequence, the binding signal with SPI1 was 1.08 fold enrichment (6-mer frequency, TF over GST control); with SPIB it was 1.02 fold enrichment (6-mer frequency, TF over GST control); in the assay with FEV, 1.14 fold enrichment (6-mer frequency, TF over GST control); with ETV5, 1.12 fold enrichment (6-mer frequency, TF over GST control); in the assay with HSF1 it was 1.07 fold enrichment (6-mer frequency, TF over GST control); with SPIC, 1.15 fold enrichment (6-mer frequency, TF over GST control). The binding signal with ELF4 is 1.09 fold enrichment (6-mer frequency, TF over GST control); with ELK4, 1.12 fold enrichment (6-mer frequency, TF over GST control); with ELF3 it was 1.06 fold enrichment (6-mer frequency, TF over GST control); with ETV1 it was 1.07 fold enrichment (6-mer frequency, TF over GST control).
